Among all 94,000 compounds or so, about 2,100 (2.2%) were called active. For the sample, actives were picked, then their nearest neighbours and some compounds at random. Values without a mark were called inactive. Rule as the data show it: active = activity change below about -80%; inconclusive = no clear call, values can overlap the other calls; inactive = above that.
Assay: P. falciparum Dd2 growth inhibitors, primary screen, SYBR Green fluorescence, single dose replicates (AID 1159554)
Conditions: 72 h, at 10 µM, active compounds read low

SMILES	activity change
COc1ccc2c3c([nH]c2c1)[C@@H](CO)N(Cc1cccc(F)c1)CC31CN(CC2CC2)C1	-82.5% (active)
CCC(=O)N1CCC2(CC1)CN(Cc1cc(F)ccc1F)[C@@H](CO)c1c2c2ccc(OC)cc2n1C	-73%
COc1ccc(C#Cc2cnc3c(c2)C(=O)N([C@H](C)CO)C[C@@H](C)[C@@H](CN(C)C(=O)CN(C)C)O3)cc1	-58.5%
CO[C@H]1CN(C)C(=O)c2cc(NS(=O)(=O)c3ccccc3)ccc2OC[C@@H](C)N(Cc2nccs2)C[C@@H]1C	-8.31%
CO[C@H]1CN(C)C(=O)c2ccc(NC(=O)C3CC3)cc2OC[C@@H](C)N(C)C[C@H]1C	24.8%
CCC(=O)N1CC2(C1)CN(Cc1ccccc1Cl)[C@@H](CO)c1[nH]c3cc(OC)ccc3c12	-91.3% (active)
Cc1ccc(S(=O)(=O)N(C)C[C@@H]2Oc3cc(C4=CCCC4)ccc3S(=O)(=O)N([C@@H](C)CO)C[C@@H]2C)cc1	-71.1%
COc1ccc(NC(=O)N(C)C[C@H]2OCCCC[C@H](C)Oc3ccc(NC(=O)Nc4ccc(C(F)(F)F)cc4)cc3C(=O)N([C@@H](C)CO)C[C@@H]2C)cc1	-39.3%
COc1ccc2c3c([nH]c2c1)[C@H](CO)N(S(=O)(=O)c1cn(C)cn1)CC31CCN(CC2CC2)CC1	1.53%
COc1cccc(C#Cc2ccc3c(c2)[C@H]2[C@H](CCN2C(=O)CC2CC2)[C@H](CO)N3)c1	-67.1%
C/C=C/c1ccc([C@@H]2[C@H](CO)N(CC3CCCC3)C23CN(C(=O)CC2CC2)C3)cc1	-85% (active)
C[C@H](CO)N1C[C@H](C)[C@@H](CN(C)S(C)(=O)=O)Oc2c(NC(=O)c3ccc(-c4nccs4)cc3)cccc2C1=O	-4.15%
C[C@H](CO)N1C[C@H](C)[C@@H](CN(C)S(C)(=O)=O)OCCCC[C@H](C)Oc2ccc(NC(=O)Nc3ccc(C(F)(F)F)cc3)cc2C1=O	30.4%
C[C@H](CO)N1C[C@H](C)[C@@H](CN(C)Cc2ccc(C(=O)Nc3ccccc3N)cc2)Oc2c(NC(=O)C3CC3)cccc2C1=O	-57.7%
Cc1ccc(S(=O)(=O)N(C)C[C@@H]2OCCCC[C@@H](C)Oc3ccc(NS(=O)(=O)c4ccccc4)cc3C(=O)N([C@H](C)CO)C[C@@H]2C)cc1	-57.4%
COc1ccc(S(=O)(=O)N(C)C[C@H]2Oc3c(NC(=O)CCCCCC(=O)Nc4ccccc4N)cccc3C(=O)N([C@H](C)CO)C[C@H]2C)cc1	-89.5% (active)
O=C(N[C@@H]1C=C[C@@H](CC(=O)N2CCOCC2)O[C@H]1CO)c1ccccn1	35.5%
O=C(c1ccc(F)cc1)N1CC2(C1)[C@H](c1ccccc1)[C@@H](CO)N2Cc1ccccn1	-24.5%
CCCNC(=O)C[C@@H]1CC[C@H]2[C@@H](COc3ccc(NC(=O)C4CCCC4)cc3C(=O)N2C)O1	5.93%

SMILES	activity change
COc1ccc2c3c(n(C)c2c1)[C@@H](CO)N(Cc1ccccc1)CC31CN(C(=O)C2CC2)C1	-20.3%
C[C@H](CO)N1C[C@H](C)[C@@H](CN(C)S(=O)(=O)c2ccc([N+](=O)[O-])cc2)OCc2ccccc2-c2c(n(C)c3ccccc23)C1=O	-84.4% (active)
O=C(C1CCC1)N1CC[C@@H]2[C@H]1c1cc(C#Cc3ccc(F)cc3)ccc1N[C@@H]2CO	-70.8%
C[C@@H]1CN([C@H](C)CO)C(=O)c2cc(NC(=O)Nc3ccc(F)cc3)ccc2O[C@@H](C)CCCCO[C@H]1CN(C)Cc1ccc(Cl)c(Cl)c1	-77.2%
COc1ccc2c3c(n(C)c2c1)[C@@H](CO)N(C(=O)NC1CCCC1)CC31CCN(C(C)=O)CC1	-2.48%
CCCN(C)C[C@@H]1Oc2cc(-c3cccc(C#N)c3)ccc2S(=O)(=O)N([C@@H](C)CO)C[C@@H]1C	-82.2% (active)
CO[C@H]1CN(C)C(=O)c2ccc(NC(C)=O)cc2OC[C@@H](C)NC[C@H]1C	19.5%
CC(C)NC(=O)Nc1ccc2c(c1)C(=O)N([C@H](C)CO)C[C@H](C)[C@H](CN(C)C(=O)Nc1ccc(C(F)(F)F)cc1)OCCCC[C@@H](C)O2	1.85%
COc1ccc2c3c(n(C)c2c1)[C@@H](CO)N(CC1CC1)CC31CN(C(=O)c2cccc(F)c2)C1	-33.2%
COc1cccc(-c2ccc([C@@H]3[C@@H](CO)N(C(=O)c4ccccn4)[C@H]3C#N)cc2)c1	-11.6%
CNC[C@H]1OCCCC[C@@H](C)Oc2ccc(NC(=O)Nc3ccc(C(F)(F)F)cc3)cc2C(=O)N([C@H](C)CO)C[C@H]1C	-82.5% (active)
C[C@H](CO)N1C[C@H](C)[C@H](CN(C)Cc2ccc(C(=O)Nc3ccccc3N)cc2)Oc2ccc(NS(C)(=O)=O)cc2C1=O	-28.4%
C[C@H](O)C#Cc1cnc2c(c1)C(=O)N([C@H](C)CO)C[C@H](C)[C@H](CN(C)C(=O)c1ccc(F)cc1)O2	8.85%
CCC(=O)N1C[C@H](C)[C@H](OC)CN(C)C(=O)c2cc(NC(=O)Nc3cccc(F)c3)ccc2OC[C@@H]1C	-86.1% (active)
CC(C)NC(=O)N(C)C[C@H]1OCCCC[C@@H](C)Oc2ccc(NC(=O)C3CCCCC3)cc2C(=O)N([C@H](C)CO)C[C@H]1C	-37.9%
CCCC(=O)Nc1ccc2c(c1)C(=O)N(C)C[C@H](OC)[C@H](C)CN(CCc1ccccc1)[C@H](C)CO2	-14.1%
C[C@@H]1CCCCO[C@@H](CN(C)S(C)(=O)=O)[C@H](C)CN([C@@H](C)CO)C(=O)c2cc(NC(=O)Nc3ccc4c(c3)OCO4)ccc2O1	33.8%
O=C(C[C@@H]1CC[C@@H]2[C@H](COC[C@H](O)CN2C(=O)c2ccncc2)O1)NCc1cc(F)cc(F)c1	1.9%
C[C@H]1CN([C@@H](C)CO)S(=O)(=O)c2ccc(C#CCN(C)C)cc2O[C@H]1CN(C)C(=O)c1ccccc1F	-28.9%

From PubChem BioAssay AID1159554 (Broad Institute, 2015)
